Sampled rows, rich in hits. Any-hit rate of the full collection: about 21%.
Cycloheximide cs – counter-screen hit for Shiga toxin inhibitors, cycloheximide | max response, % | 300,000 tested, 12% active | cell reporter, cycloheximide protein synthesis inhibition counterscreen; in the data active means max response mostly above about 13%, no sharp cut-off; inactive means mostly below about 14%; further: read at 38.3 µM for the half of the compounds with a filed dose; 0% is about no effect
Shiga inhibitor – Shiga toxin inhibition. Vero cells, Shiga toxin protein synthesis inhibition reporter. inhibition, % at 38.7 µM. 290,000 tested, 9.2% active; in the data active means inhibition mostly above about 28%, no sharp cut-off; inactive means mostly below about 43%; further: 0% is about no effect
Pf growth 48h – P. falciparum growth inhibition at 48 hours (one generation); P. falciparum luciferase growth in erythrocytes, 48 h; Potency, µM (doses to about 28.7 µM), inactives show at the highest dose activity change, negative = inhibition, most hits filed as inhibitors; 310,000 tested, 5.9% active; AID 504832; further: potency means the concentration at half of the fitted maximal effect; on the % scale 0 is the no-effect control and ±100 the full control effect
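Firefly luciferase activity from engineered P. falciparum reports growth; inhibitors lower the luminescent signal. Cultures contained 2% hematocrit erythrocytes at 0.1% final parasitemia.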
HCV inh – inhibitors of hepatitis C virus infection. Huh7.5.1 HCVcc-Cre infection, luciferase reporter, 44 h. 340,000 tested, 3.4% active. AID 651820. Potency, µM (titrated, usually from 41.8 µM), inactives show top-dose activity change, negative = inhibition, usual class: inhibitors; further: potency means the concentration at half of the fitted maximal effect; on the % scale 0 is the no-effect control and ±100 the full control effect
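Infectious HCVcc-Cre (~0.5 moi) was added to cells just after compound, with cells seeded 4 h earlier at 1,000 per well. Luciferase activity after 44 h culture reported infection; substrate was incubated 15 min at room temperature before reading.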
Pf growth 96h – P. falciparum growth inhibition at 96 hour, primary screen for plastid delayed-death inhibitors | P. falciparum luciferase reporter growth, 96 h | Potency, µM (titrated, usually from 28.7 µM), for inactives: top-dose activity change, negative = inhibition, actives largely listed as inhibitors | 320,000 tested, 6.9% active; further: potency means the concentration at half of the fitted maximal effect; on the % scale 0 is the no-effect control and ±100 the full control effect
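Two-generation exposure (96 h) targets delayed-death phenotype. Reporter parasites carrying integrated firefly luciferase, in red cells at 2% hematocrit and 0.05% parasitemia final, kept at 37 C, 5% CO2; luminescence loss indicates inhibition.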
HCMV inh – human cytomegalovirus inhibition | HFF cells, HCMV-luciferase reporter, 72 h; hits give low values | activity change, negative = inhibition, % at 57.5 µM | 410,000 tested, 4.5% active | AID 1259415; in the data active means activity change below about -60%; inconclusive means no clear call, values can overlap the other calls; inactive means above about -39%; further: on the % scale 0 is the no-effect control and ±100 the full control effect
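Inhibition of viral replication was scored as loss of reporter luminescence in HFFs infected with HCMV-luciferase (MOI 1 PFU/cell) for 72 h; compounds tested at 2 doses, normalized to buffer and Salinomycin controls.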
* marks the source's active call; other numbers are inactive results; ? = inconclusive; . = not tested or not shown; [ ] = remark or other dose. Unless noted, the call rests on the fitted dose curve; in most records, active means well fitted inhibition curve with a large enough effect; inconclusive means small, poorly fitted or top-dose-only effect, or another doubt; inactive means no such curve, though single readings can be large or run the other way.

SMILES | Cycloheximide cs | Shiga inhibitor | Pf growth 48h | HCV inh | Pf growth 96h | HCMV inh
CC(C)Oc1cccc(C(=O)C2CCCN(Cc3cccn3-c3ccccn3)C2)c1 (configuration not stated) | -6.7 | -11.8 | ? | -17.5% | 27.3% | -71.0*
Cc1ccc(C(=O)NCCSc2snnc2C)cc1 | 54.3* | 70.7* | 27.5% | -6.4% | 39.5% | 9.4
Cc1cc(C)n(CC(O)COc2cccc(OCC(O)Cn3nc(C)cc3C)c2)n1 (configuration not stated) | 5.6 | -10.9 | -27.7% | ? | 0.0% | 30.8
CC(C)C[C@@H](CN=[N+]=[N-])N1CCN(CC(C)C)CCC1=O | -2.2 | 2.1 | 59.7% | 1.6% | 66.9% | 30.1
O=C(N/N=C\c1ccc([N+](=O)[O-])s1)C1COc2ccccc2O1 (configuration not stated) | 1.4 | 3.5 | ? | 10µM* | -10.3% | -3.6
Cc1nn(-c2ccccc2)c(C)c1C(=O)OCC(=O)Nc1cccc(S(N)(=O)=O)c1 | . | . | ? | ? | ? | 3.6
CCc1c(C)sc(NC(=O)c2cc(C)on2)c1C#N | 3.5 | 20.4 | 82.6% | -1.7% | -26.0% | 45.5
C[C@@H]1CN([C@H](C)CO)C(=O)CCCn2cc(nn2)CO[C@H]1CN(C)S(=O)(=O)c1cn(C)cn1 | . | . | . | . | . | 21.5
CCc1ccc(C2N3CC4(C)CN2CC(c2ccccc2)(C3)C4=O)cc1 (configuration not stated) | . | . | . | . | . | 8.7
Cc1cc(C)c(S(=O)(=O)NCC(c2ccco2)N2CCN(c3ccccc3)CC2)c(C)c1 (configuration not stated) | . | . | . | . | . | 2.0
COc1cc(OC)cc(C(=O)Nc2cc3c(cc2N2CCCC2)n(C)c(=O)c(=O)n3C)c1 | . | . | . | . | . | 57.3
Cc1nc2c3cnn(-c4ccccc4)c3ncn2n1 | 21.2* | 34.3* | ? | -9.3% | ? | 101.3
CC(=O)c1ccc(S(=O)(=O)N2CCN(C(=O)CCC3CCCC3)CC2)cc1 | . | . | ? | 3.3% | ? | -15.3
Cc1ccc(NC(=O)CC2=NC(=O)C(CC(=O)Nc3ccccc3C)S2)cc1 (configuration not stated) | -0.6 | -0.4 | -18.6%[5.75 µM] | -20.6% | -20.2%[5.75 µM] | -21.2
S=C(Nc1ccc2c(c1)OCCO2)Nc1ccccc1Cl | 32.7* | 48.0* | 30.3% | 12.2% | -82.4% | 44.8
O=C(NC(=S)Nc1ccccc1N1CCOCC1)c1cccs1 | -4.5 | 12.2 | 9.0% | -5.6% | -24.0% | -71.9*
O=C(NCCC1=CCCCC1)c1cccc(S(=O)(=O)N2CCCCC2)c1 | . | . | ? | -4.7% | ? | -32.1
COC(=O)c1ccccc1NC(=O)CCCS(=O)(=O)c1nc(-c2ccccc2OC)cc(C(F)(F)F)n1 | . | . | . | . | . | 11.0
CC(C)Cc1nnc(NC(=O)CN2C(=O)c3ccccc3C2=O)s1 | -3.3 | 18.8 | 9.0% | 4.9% | ? | -8.5
COc1ccc(-c2noc(-c3cc(Cl)ccc3Cl)n2)cc1OC | -3.0 | -8.9 | 19.7% | 4.3% | . | .
Cc1cc(C)n(CC(=O)N/N=C/c2ccc([N+](=O)[O-])s2)n1 | -2.3 | 40.6 | ? | ? | 13.7% | -35.0
CCN(CC)c1nc(-c2ccccc2)ncc1S(=O)(=O)c1ccc(C)cc1 | -1.9 | 1.9 | -15.3% | 7.08µM* | -26.0% | 5.9
Cc1ccc(C)c(N2CCN(S(=O)(=O)c3ccc4c(c3)NC(=O)CS4)CC2)c1 | -4.8 | -4.3 | -26.9% | ? | 7.38µM* | ?
O=C1CSc2ccc(S(=O)(=O)N3CCN(c4ccccc4)CC3)cc2N1 | 4.8 | 24.1 | -25.6% | 0.3% | 13.6% | -22.3
Cc1cccc(NC(=O)N2CCCC2C(=O)NCc2ccccc2)c1 (configuration not stated) | -1.7 | . | -9.4% | 3.2% | 9.28µM* | -15.0
SMILES | Cycloheximide cs | Shiga inhibitor | Pf growth 48h | HCV inh | Pf growth 96h | HCMV inh
O=C(OCCN1C(=O)c2cccc3c(N4CCOCC4)ccc(c23)C1=O)c1ccc(Cl)cc1 | -2.0 | -7.7 | ? | 0.6% | 11.7µM* | ?
C=CCn1cc(CN2CCC(C(=O)Nc3cccc(-c4cccc(Cl)c4)c3)CC2)c(C)n1 | -12.9 | -9.1 | ? | 5.01µM* | -30.1% | -38.7
CCn1c(C)cc(/C=C2\NC(=O)N(Cc3ccccc3)C2=O)c1C | -1.1 | -7.4 | . | ? | ? | -23.6
Nc1nonc1C(=O)N/N=C/c1cc(Br)ccc1O | 31.7* | 81.8* | 4.15µM* | 11.2µM* | 13.0% | -8.1
O=C(Nn1cnnc1)c1cc(-c2cccc(Br)c2)nc2ccccc12 | 9.7 | 16.6 | 86.7% | 1.2% | 101.4% | 9.1
Cc1ccc(OCC(=O)NC2CCS(=O)(=O)C2)cc1 (configuration not stated) | -1.8 | -8.6 | . | 3.2% | 35.1% | 34.2
O=C1CC(c2ccc3c(c2)OCCO3)Oc2ccccc21 (configuration not stated) | 51.6* | 80.1* | 202.0% | -16.0% | 191.3% | 12.3
CC(C)(C)OC(=O)N1CCC[C@H]1c1nnc(SC/C=C/c2ccccc2)o1 | 2.7 | 29.3 | 10.4µM* | -30.2% | ? | 5.2
CCOC(=O)c1c(-c2ccccc2)csc1NC(=O)c1ccc(S(=O)(=O)N2CC(C)OC(C)C2)cc1 (configuration not stated) | -1.0 | -1.2 | 10.4µM* | 1.4% | 9.28µM* | -9.2
COc1cccc(N2CCN(C(=O)c3cc4c(OC)c(OC)c(OC)cc4[nH]3)CC2)c1 | -2.4 | -5.0 | . | -9.2% | 7.38µM* | 47.9
Cc1c(O)ccc2c(CN3CCN(C/C=C/c4ccccc4)CC3)cc(=O)oc12 | -2.5 | 18.6 | 2.62µM* | 11.2µM* | ? | -60.2*
O=C(N/N=C/c1ccc(O)cc1)c1csc2ccccc12 | 15.6 | 16.5 | 20.6% | 3.1% | 30.3% | 8.5
CC(=O)Nc1ccc(C(=O)Nc2nc(-c3cccnc3)cs2)cc1 | 15.4* | 20.7 | -3.1% | -17.4% | 0.0% | 79.3
NC(=O)C1CCN(C(=O)c2ccccc2CCc2ccccc2)CC1 | -3.1 | -4.2 | -17.5% | 10.0% | ? | -11.5
O=C(Nc1cccc(Cl)c1)Nc1ccc2c(c1)OCO2 | 47.5* | 72.5* | -1.6% | -17.0% | . | -12.9
CCO[C@H]1OC(C(=O)N2CCN(Cc3ccc4c(c3)OCO4)CC2)=C[C@@H](c2ccc(Br)cc2)[C@@H]1CCCO | 1.1 | -12.0 | 10.4µM* | ? | 5.22µM* | 2.4
O=C1CC(c2ccccc2)CC2=C1C(c1ccccn1)Nc1ccccc1N2 (configuration not stated) | -2.7 | -10.6 | -32.9% | 9.3% | . | -36.0
CCOc1ccccc1C(=O)Nc1cc(-c2ccc(C)cc2)no1 | . | . | . | . | . | 70.9
CN1CCN(C=Nc2nc3ccccc3nc2N2CCCC2)CC1 | 7.5 | 9.2 | -8.2% | 10.9% | 7.1% | 18.9
Cc1cccc(OCC(=O)Nc2ccc(C(=O)NCc3cccnc3)cc2)c1 | 0.7 | -2.4 | -11.2% | . | 5.2% | .
COc1cccc2cc(-c3n[nH]c(=S)n3C)oc12 | -1.6 | 10.6 | ? | -2.8% | 42.9% | -16.5
CCOc1ncccc1C(=O)Nc1cc(S(=O)(=O)N(CC)CC)ccc1N1CCOCC1 | . | . | . | ? | . | -65.9*
COc1cccc(-c2ccc(SCc3ccccn3)nn2)c1 | 41.9* | 77.3* | 111.4% | -21.6% | 96.7% | 66.8
